From PubChem BioAssay
HepG2 tox: kills HepG2 cells in TGF-b inhibitor counter-screen; HepG2 CAGA-GFP viability, ATP luminescence, 18 h; Potency, µM (top dose mostly 46.1 µM), for inactives: at the top dose activity change, negative = cytotoxicity, hits mostly cytotoxic; 0.76% of 410,000 active; AID 588856; note: potency is the fitted concentration of half-maximal effect
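HepG2 CAGA-GFP cells (1000/well, DMEM with 1% FBS) received compound, then TGF-beta at 500 pg/mL final, and were incubated 18 hours at 37 degrees C. Viability was read by CellTiter-Glo luminescence. Media-only wells were set as complete cell-killing and DMSO as no toxicity.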
IL-1B inflam inh: inflammasome signaling inhibition, IL-1 beta readout; THP-1 LPS/ATP IL-1B secretion, AlphaLISA, 16 h; stronger effect = lower value; activity change, % at 57.5 µM; 4.7% of 360,000 active; AID 743279; in the data active = activity change below about -50%; inconclusive = mostly about -30% to -49%; note: % is set by controls: 0 for no effect and ±100 for the full control effect
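Secreted IL-1B measured by AlphaLISA bead assay after 16 h compound exposure of THP-1 cells; compounds (final up to 57.5 uM) added 1 h before LPS (250 ng/mL) and ATP (1.25 mM) stimulation; lower signal means less secretion.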
DT40 TDP1 CPT: DT40-hTDP1 cell growth loss with CPT; chicken DT40 Tdp1-/-;hTDP1 cells + 20 nM CPT, ATP luminescence, 48 h; Potency, µM (titrated, usually from 46.2 µM), for the others: at the highest dose activity change, negative = growth inhibition, actives largely listed as inhibitors; 12% of 420,000 active; note: potency is the fitted concentration of half-maximal effect; % is set by controls: 0 for no effect and ±100 for the full control effect; nearly all actives have a fitted effect of over 55% in size
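Cell growth measured by CellTiter-Glo luminescence after a minimum 48 h, 37 C compound exposure with 20 nM CPT in Tdp1-knockout DT40 cells stably expressing hTDP1, seeded 400/well; qHTS titration format.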
TGFb inhibitor: inhibitors of TGF-b signaling; 1.2% of 410,000 active; HepG2 CAGA-GFP TGF-b/SMAD3 reporter, GFP fluorescence, 18 h; TGF-beta stimulated, 500 pg/mL final; Potency, µM (highest dose often 46.1 µM), for the others: top-dose activity, negative = inhibition, actives largely listed as inhibitors; AID 588855; note: potency is the fitted concentration of half-maximal effect; % is set by controls: 0 for no effect and ±100 for the full control effect; nearly all actives have a fitted effect of over 65% in size
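Cell-based qHTS in HEPG2 carrying a CAGA-GFP Smad reporter; compounds added before 500 pg/mL final TGF-beta, 18 h incubation at 37 degrees C, GFP fluorescence quantified per cell by imaging cytometry.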
DT40 TDP1 no CPT: qHTS for Inhibitors of human tyrosyl-DNA phosphodiesterase 1 (TDP1): qHTS in cells in absence of CPT; DT40 Tdp1-/- hTDP1 cells, no CPT, ATP luminescence, 48 h; Potency, µM (highest dose often 46.2 µM), without a hit: top-dose activity change, negative = growth inhibition, most hits filed as inhibitors; 15% of 420,000 active; note: potency is the fitted concentration of half-maximal effect; % is set by controls: 0 for no effect and ±100 for the full control effect; nearly all actives have a fitted effect of over 55% in size
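Chicken DT40 Tdp1-/- cells stably complemented with human TDP1 were seeded at 400 cells/well with DMSO in place of 20 nM camptothecin. After compound pinning, cells grew at least 48 hr at 37 °C; viability read by CellTiter-Glo luminescence.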
TDP1 inh: blocks human tyrosyl-DNA phosphodiesterase 1 | Q9NUW8 | 0.28% of 350,000 active | recombinant TDP1, AlphaScreen DNA substrate cleavage | Potency, µM (titrated, usually from 130 µM), inactives show top-dose activity change, negative = inhibition, actives largely listed as inhibitors; note: potency is the fitted concentration of half-maximal effect; % is set by controls: 0 for no effect and ±100 for the full control effect; nearly all actives have a fitted effect of over 40% in size
Target sequence (Q9NUW8 whole entry, looked up): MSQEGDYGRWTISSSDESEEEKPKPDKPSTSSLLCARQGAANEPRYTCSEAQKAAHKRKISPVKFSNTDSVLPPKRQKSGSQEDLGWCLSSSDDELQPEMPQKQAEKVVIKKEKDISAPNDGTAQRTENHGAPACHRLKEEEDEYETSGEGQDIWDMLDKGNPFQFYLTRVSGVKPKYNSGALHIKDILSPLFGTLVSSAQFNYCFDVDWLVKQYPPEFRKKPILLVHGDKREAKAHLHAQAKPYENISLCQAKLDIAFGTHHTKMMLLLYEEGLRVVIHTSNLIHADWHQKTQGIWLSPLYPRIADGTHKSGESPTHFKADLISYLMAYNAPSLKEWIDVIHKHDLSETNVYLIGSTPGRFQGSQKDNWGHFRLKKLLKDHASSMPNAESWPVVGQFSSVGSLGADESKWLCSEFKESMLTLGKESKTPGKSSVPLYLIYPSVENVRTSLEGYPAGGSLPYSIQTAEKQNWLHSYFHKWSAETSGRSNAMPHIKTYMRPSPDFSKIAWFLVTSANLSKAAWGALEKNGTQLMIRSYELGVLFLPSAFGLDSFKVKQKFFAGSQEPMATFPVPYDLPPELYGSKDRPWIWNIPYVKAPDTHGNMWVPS
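Recombinant E. coli-expressed Tdp1 (1 nM) preincubated with compound 15 min at RT, then 5'-biotin/3'-phosphotyrosine-FITC DNA substrate (15 nM) added for 5 min. AlphaScreen beads (10 ug/ml) added, 10 min RT; tyrosine-FITC cleavage read as signal loss.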
Active calls of the source: *; ? = inconclusive; . = no result shown; [ ] = another dose, or the depositor's remark. Only some compounds are listed: those with a hit (about 19% of all), similar ones and a draw of the others. Unless noted, calls come from the whole dose curve; as a rule, active = well fitted curve in the direction sought with a large enough effect; inconclusive = small, poorly fitted or top-dose-only effect, or another doubt; inactive = no such curve, though single readings can be large; an effect the other way counts as inactive or inconclusive.

SMILES	HepG2 tox	IL-1B inflam inh	DT40 TDP1 CPT	TGFb inhibitor	DT40 TDP1 no CPT	TDP1 inh
COc1cc(/C=C/C(=O)NCCc2ccc(S(N)(=O)=O)cc2)ccc1OCC#N	-8.8%	10.1	18.4µM*	-26.7%	-28.9%	.
O=C(NCCCN1CCOCC1)c1ccc(Sc2ccc(F)cc2)c([N+](=O)[O-])c1	-11.2%	-27.8	?	-3.9%	16.4µM*	8.2%
COc1ccc(NC(=O)C[C@H]2C(=O)N(CCc3ccccc3)C[C@@H]2c2ccc(OC)cc2)cc1	-25.8%	1.7	?	6.4%	?	.
CCOCCCn1c(=N)c(C(=O)NC(C)c2ccccc2)cc2c(=O)n3cccc(C)c3nc21 (stereo not given)	-45.4%	.	16.4µM*	?	16.4µM*	.
CCOC(=O)c1sc2cccc(F)c2c1S(=O)(=O)NCc1ccccc1Cl	-15.9%	.	-26.7%	2.0%	-18.5%	-0.6%
COc1ccc(NC(=O)NCCN2CCc3ccccc3C2)cc1	7.8%	-4.8	-13.9%	14.2%	-8.0%	6.6%
CCc1ccccc1NC(=O)Cn1c(=O)n(-c2ccc(C)cc2)c(=O)c2cc(OC)c(OC)cc21	10.2%	.	2.9%	11.0%	4.1%	2.5%
COc1ccc(CN2C(=O)C(CC(=O)NCCCCc3ccccc3)CC(C(=O)N(C)C)=C2C)cc1 (stereo not given)	-21.8%	-2.0	?	-27.8%	18.4µM*	.
CC(C)c1ccc(NC(=O)CN2CCN(C(=O)C3CCCO3)CC2)cc1 (stereo not given)	-3.9%	2.8	-8.9%	4.8%	5.6%	5.0%
CN1CCN(c2ccc(NC(=O)c3ccc(-c4ccc(Cl)cc4)o3)cc2)CC1	15.8µM*	-99.1*	16.4µM*	?	20.6µM*	10.6%
CCc1nc2ccc(C(=O)NCc3ccccc3OC)cn2c1N(CC)Cc1cccc(Br)c1	-18.8%	-21.1	25.9µM*	?	?	.
COc1ccc(OC)c(/C=C/C(=O)Nc2ccc(C(=O)OCCC(C)C)cc2)c1	-21.6%	.	18.4µM*	-2.8%	18.4µM*	1.3%[12.3 µM]
COCCCNc1c2c(nc3ccccc13)CCC2	-1.3%	33.3	?	-7.8%	?	.
COc1ccc(-c2noc(N3CCC(C(=O)Nc4ccc(F)cc4)CC3)n2)cc1	-10.4%	0.4	3.0%	-7.1%	-26.2%	.
COc1cc(CN(C)Cc2cccc3ccccc23)cc([N+](=O)[O-])c1O	-2.2%	-0.6	1.3%	0.7%	-27.7%	.
CC(C)c1ccc(NC(=O)CSc2ncnc3c2sc2ccccc23)cc1	10.5%	.	?	-7.0%	?	7.8%
COc1ccc(-c2nc(-c3ccccc3)c(NC(C)(C)C)o2)cc1	.	.	.	.	.	7.5%
CCc1ccc(OC(=O)/C=C/c2ccco2)cc1	0.1%	45.6	-4.1%	-5.0%	13.7%	.
CCOC(=O)N1CCN(Cc2ccc3c(c2)CN(C(=O)c2sc(C)nc2C)CCO3)CC1	.	.	-8.4%[9.04 µM]	.	16.4µM*	.
COc1ccc(Nc2nc(-c3sc(NC(C)=O)nc3C)cs2)cc1	.	.	.	.	.	7.0%
O=C(Nc1ccccc1)N1CC[C@@]2(CCCN(C(=O)c3ccco3)C2)C1	.	.	2.1%	.	-13.5%	.
COc1ccc(S(=O)(=O)N(Cc2ccccc2)Cc2nc3ccccc3c(=O)[nH]2)cc1	-5.2%	2.3	4.61µM*	8.7%	5.17µM*	6.3%
CCOC(=O)c1sc2nc(CC(=O)OC)nc(N3CCN(c4ccccn4)CC3)c2c1C	-15.6%	-12.5	23.1µM*	-3.0%	18.4µM*	2.9%
CCn1c(SCc2ccc(F)cc2)nnc1C1CCN(S(=O)(=O)c2ccc(OC)cc2)CC1	-1.4%	-22.9	?	3.5%	16.4µM*	2.8%
Cc1cccc(-c2nnc(SCC#N)n2Cc2ccccc2)c1	-0.3%	0.0	-1.7%	-16.3%	3.4%	1.2%
SMILES	HepG2 tox	IL-1B inflam inh	DT40 TDP1 CPT	TGFb inhibitor	DT40 TDP1 no CPT	TDP1 inh
O=C(CSCc1ccccc1)N1CCN(c2ccc(F)cc2)CC1	1.4%	?	13µM*	-25.6%	?	6.9%
CC(C)(C)n1nc2c(c1NC(=O)c1ccc(Cl)c([N+](=O)[O-])c1)CS(=O)(=O)C2	-3.5%	-97.5*	-26.1%	-12.1%	0.7%	0.0%
CCOc1ccc(NC(=O)/C=C\C(=O)N(c2ccc(C(C)C)cc2)C(C(=O)NCc2ccco2)c2ccc(F)cc2)cc1 (stereo not given)	-41.4%	.	5.17µM*	?	13µM*	2.6%
CC(C)C[C@@H](CC(=O)N[C@H](CC(=O)N[C@@H]1CCCC[C@H]1C(=O)N[C@H](CC(=O)N[C@@H](CCC(=O)O)CC(=O)O)CC(C)C)C(C)C)NC(=O)[C@@H]1CCCC[C@H]1N	.	.	.	.	.	3.1%
COC(=O)[C@@]12C[C@@H](CC(=O)NCc3ccc(C)o3)C(=O)N(CCc3ccc(OC)c(OC)c3)C1=CCC(C)(C)C2	.	?	9.2µM*	.	8.2µM*	.
Cc1cccn2c(=O)c3cc(C(=O)NC(C)c4ccccc4)c(=N)n(CCCn4ccnc4)c3nc12 (stereo not given)	-19.5%	-83.5*	?	-17.8%	?	-1.3%
Cc1cc(C(=O)COc2cccnc2[N+](=O)[O-])c(C)n1-c1ccccc1	1.9%	9.6	?	15.3%	20.6µM*	0.0%
CC(C)c1ccc(Nc2cc(C(=O)NCCCN(C)Cc3ccccc3)c3ccccc3n2)cc1	-17.9%	.	9.2µM*	-9.8%	?	4.7%
Cc1cccc(C)c1	.	.	.	.	.	3.1%
O=C(Cn1c(=O)nc(-c2ccccc2)c2ccccc21)N1CCN(c2ccc(F)cc2)CC1	3.7%	.	17.0%	8.7%	-19.7%	6.2%
CCOc1ccc(C(=O)Nc2ccc3c(c2)OCCO3)cc1	-33.1%	-16.2	0.4%	-1.3%	-23.2%	3.2%
CCN(CC1COc2ccccc2O1)C(=O)CN1C(=O)NC(C)(c2ccc(C)cc2)C1=O (stereo not given)	-3.4%	7.8	?	-16.5%	23.1µM*	.
Cc1ccc(CNC(=O)C(C)n2nc(C)n3c(cc4sccc43)c2=O)cc1 (stereo not given)	-22.7%	.	-23.6%	?	-29.0%	4.9%
Cc1cc(C)n2c(Nc3ccc(Cl)cc3)c(-c3ccsc3)nc2n1	-19.6%	.	?	-14.0%	?	2.7%
COC(=O)C1=CN(c2cccc(OCc3ccccc3)c2)C(N)=C(C#N)C1c1cccc(OC)c1OC (stereo not given)	.	-3.5	14.6µM*	.	14.6µM*	.
O=C(Cn1cnc2ccccc21)Nc1ccc2c(c1)OCCCO2	-1.5%	0.0	8.2µM*	-12.0%	2.31µM*	0.9%
COc1ccc(-n2nc(C(=O)NCC(=O)Nc3cccc(Cl)c3)c3ccccc3c2=O)cc1OC	-39.5%	1.7	14.6µM*	-24.0%	14.6µM*	-3.9%
O=C(NCc1ccco1)c1ccc(Cn2cc([N+](=O)[O-])cn2)o1	-8.7%	-11.7	-7.1%	7.8%	-1.5%	-2.6%
